PAFAH2 inh: inhibitors of human PAFAH2 | inhibition, % at 3.39 µM | 340,000 compounds, 0.99% hits | Q99487 | AID 492956 | recombinant PAFAH2, FP-rhodamine activity probe, fluorescence polarization;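 active = inhibition above the mean over all tested compounds plus 3 SD, cut at about 30% in these data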;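 also: inhibitors block probe labeling of enzyme so polarization drops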
PME-1 primary: PME-1 (human) inhibition | 320,000 compounds, 0.53% hits | recombinant PME-1, FP-Rh probe fluorescence polarization | AID 2130 | inhibition, % at 5.9 µM | Q9Y570;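 active = inhibition above the campaign mean of all compounds plus 3 SD, cut at about 26% in these data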;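 also: competitive labeling of PME-1 active site by serine hydrolase directed probe; inhibitors block probe labeling so polarization falls and inhibition rises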
PAFAH1B2 FP inh: PAFAH1B2 (human) inhibition; P68402; recombinant PAFAH1B2, FP-rhodamine activity probe, fluorescence polarization; inhibition, % at 3.39 µM; 340,000 compounds, 1.2% hits; AID 492953;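 active = inhibition above the mean of all tested compounds plus 3 SD, cut at about 24% in these data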
pPAFAH inh: inhibitors of human plasma PAF acetylhydrolase (pPAFAH) | Q13093 | AID 463082 | 330,000 compounds, 1.5% hits | inhibition, % at 3.39 µM | recombinant pPAFAH, FP-rhodamine probe fluorescence polarization;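 active = inhibition above the mean inhibition across the screen plus 3 SD, cut at about 25% in these data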;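 also: inhibitors block binding of the rhodamine activity-based probe so polarization drops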
Target sequence (Q13093 whole entry, looked up): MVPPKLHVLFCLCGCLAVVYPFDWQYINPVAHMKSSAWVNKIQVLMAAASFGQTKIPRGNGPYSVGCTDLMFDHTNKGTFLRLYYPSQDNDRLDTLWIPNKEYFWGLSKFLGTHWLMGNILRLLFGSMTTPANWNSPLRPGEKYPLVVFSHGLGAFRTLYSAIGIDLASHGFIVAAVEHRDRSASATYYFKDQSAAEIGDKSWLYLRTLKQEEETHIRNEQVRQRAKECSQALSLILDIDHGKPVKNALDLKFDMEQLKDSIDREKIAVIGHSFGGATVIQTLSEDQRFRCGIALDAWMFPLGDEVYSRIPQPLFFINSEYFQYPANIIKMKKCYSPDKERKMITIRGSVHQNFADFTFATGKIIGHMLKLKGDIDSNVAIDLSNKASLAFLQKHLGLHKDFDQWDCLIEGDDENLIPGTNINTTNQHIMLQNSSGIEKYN
Fam108B counter: Fam108B inhibition, counter-screen for RBBP9 inhibitors; recombinant Fam108B, FP-Rh probe fluorescence polarization; 300,000 compounds, 0.33% hits; AID 1947; inhibition, % at 9.51 µM;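 active = inhibition above the screen mean inhibition plus 3 SD, computed separately per campaign, cut at about 18% in these data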;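 also: inhibitors lower polarization as less probe binds the enzyme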
PAFAH1B3 inh: blocks human PAF acetylhydrolase 1B catalytic subunit 3; recombinant PAFAH1B3, FP-rhodamine probe, fluorescence polarization; inhibition, % at 3.39 µM; 340,000 compounds, 0.28% hits; AID 492972;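 active = inhibition above the screen-wide average of all tested compounds plus 3 SD, cut at about 25% in these data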
Target sequence (Q15102 whole entry, looked up): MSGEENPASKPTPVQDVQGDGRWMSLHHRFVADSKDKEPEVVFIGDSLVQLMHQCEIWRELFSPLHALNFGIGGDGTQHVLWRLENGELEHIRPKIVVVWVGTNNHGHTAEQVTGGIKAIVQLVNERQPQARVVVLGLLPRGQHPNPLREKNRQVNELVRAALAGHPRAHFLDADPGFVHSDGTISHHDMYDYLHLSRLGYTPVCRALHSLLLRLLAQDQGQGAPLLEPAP
PAFAH2 confirm: confirmation of human PAFAH2 inhibitors. shares compounds with PAFAH2 inh. recombinant PAFAH2, FP-rhodamine activity probe, fluorescence polarization. inhibition, % at 3.39 µM. 2,300 compounds, 65% hits. AID 493030;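 active = mean inhibition over three repeats above a set limit taken from the earlier primary screen, cut at about 30% in these data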;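 also: inhibitor blocks binding of rhodamine activity probe so polarization falls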
A number is an active result; . = inactive; / = no result given. Compounds with a hit are over-represented: about 2.8% of the library has one in this group of screens.

SMILES	PAFAH2 inh	PME-1 primary	PAFAH1B2 FP inh	pPAFAH inh	Fam108B counter	PAFAH1B3 inh	PAFAH2 confirm
O=c1[nH]nc(SC2CCCCC2)c(=O)[nH]1	.	/	.	/	/	.	/
CC1CC1C(=O)OCC(=O)NCc1ccccc1Cl (centres undefined)	68.4	.	.	.	.	.	55.7
COc1ccc(C(=O)N/N=C/c2ccc3cccc(O)c3n2)cc1	35.4	.	.	.	.	.	.
O=C(COC(=O)/C=C/c1ccc(Cl)cc1)NC1CCCCCC1	79.1	.	.	.	/	.	71.0
O=C(COC(=O)/C=C/c1ccc(Cl)cc1)Nc1ccccc1	72.9	.	.	.	.	.	71.9
O=C(ON=C1CCN(c2ccc([N+](=O)[O-])cc2)CC1)c1ccccc1	90	.	.	.	.	.	86
Cc1ccc(NC(=O)COC(=O)C2=COCCO2)cc1	46.9	.	.	.	.	.	38.7
COc1cc(OC)c(NS(=O)(=O)c2cccc(C(=O)OCC(=O)NCC3CCCO3)c2)cc1Cl (centres undefined)	38.6	.	.	.	.	.	31.4
O=C(COC(=O)C1=COCCO1)Nc1cc(Cl)c(Cl)cc1Cl	37.9	/	.	.	/	.	33.2
Cn1c(=O)c(N=O)c(N)n(Cc2ccccc2)c1=S	.	.	.	.	.	.	/
COc1ccccc1/C=N/OC(=O)c1ccc(F)cc1	77.3	.	.	.	.	.	64.0
O=C1C=C(c2ccc(F)cc2OCc2ccccc2)C[C@@H](c2ccc(F)cc2)C1	.	.	.	.	/	.	/
COCCn1c(CN2CCN(C(c3ccccc3)c3ccccc3)CC2)nc2c1c(=O)n(C)c(=O)n2C	.	/	.	/	/	.	/
CSCC[C@H](NC(=O)[C@H](Cc1ccccc1)n1c(=O)[nH]c2ccccc2c1=O)C(=O)N[C@@H](Cc1ccccc1)C(=O)O	.	.	.	.	.	.	/
CCOc1cc(C(=O)OCC(=O)c2c[nH]c3ccccc23)ccc1OCC(=O)N1CCOCC1	45	.	.	.	.	.	33
COc1cccc(CNC(=O)c2nnn(CC(=O)Nc3cccc(C)c3)c2N)c1	.	.	.	.	.	.	/
CCC1(CC)C(=O)C2=C3C1[C@H](C(=O)OC)C=C(C(=O)OC)C[C@H]3n1c(=O)n(-c3ccccc3)c(=O)n1[C@H]2C (some centres undefined)	.	.	.	.	.	.	/
Cc1ccc(C(=O)OCC(=O)Nc2ccc3c(c2)OCCO3)cc1C	58.2	/	.	/	/	.	51.6
Cc1ccc(S(=O)(=O)Nc2c(O)ccc3ccccc23)cc1	/	.	/	.	.	/	/
COc1ccc(Cl)cc1S(=O)(=O)Nc1ncn[nH]1	.	.	.	.	.	.	/
CN(CC(=O)Nc1ccc(N2CCOCC2)cc1)C(=O)c1cccc(Cl)c1Cl	.	.	.	.	.	.	/
O=C(COC(=O)C1CC2C=CC1C2)NCc1ccccc1Cl (centres undefined)	45.5	.	.	.	.	.	44.3
O=C(NC1CCCCCCC1)c1c(O)c2ccccc2[nH]c1=O	.	.	.	.	.	.	/
CC(=O)Nc1ccc(C(=O)OCc2ccc(Cl)c(Cl)c2)cc1	60.9	.	.	.	.	.	62.7
O=C(c1ccc(=O)[nH]c1)N1CCCc2ccccc21	.	.	.	.	.	.	/
SMILES	PAFAH2 inh	PME-1 primary	PAFAH1B2 FP inh	pPAFAH inh	Fam108B counter	PAFAH1B3 inh	PAFAH2 confirm
Cc1ccc(Cl)cc1NC(=O)COC(=O)c1ccc(CN2CCCC2=O)cc1	59.9	.	.	.	/	.	43.0
COc1ccc(Cl)cc1S(=O)(=O)N1CCC(C(=O)NCc2ccco2)CC1	.	.	.	.	.	.	/
CNS(=O)(=O)c1cccc(C(=O)OCC(=O)N2CCc3ccccc3C2)c1	.	.	.	.	.	.	/
CC(C)CNC(=O)COC(=O)c1cccc(S(=O)(=O)NCC(F)(F)F)c1	30.8	.	.	.	.	.	.
C/C=C/c1ccc(OCC(=O)N2CCc3cc(OC)c(OC)cc3C2)c(OC)c1	.	.	.	.	.	.	/
O=C(COC(=O)/C=C/c1ccc(C(F)(F)F)cc1)NCC1CCCO1 (centres undefined)	.	.	.	.	.	.	/
NC(=O)c1sc2nc3c(c(-c4ccco4)c2c1N)CCC3	44	.	.	.	.	.	.
O=C(COC(=O)c1ccco1)NCc1ccccc1Cl	58.2	.	.	.	.	.	37.7
O=C(N/N=C/c1ccc(Cl)cc1)c1ccc2c(c1)OCO2	.	.	.	.	.	.	/
O=c1[nH]nc(CNc2ccc(C(F)(F)F)cc2)c2ccccc12	50	.	.	.	.	.	34
Cc1ccc(/C=N/NC(=O)COc2ccc(Cl)c(C)c2)o1	.	.	.	.	.	.	/
Cc1ccc(S(=O)(=O)N2CCN(C)CC2)cc1C	.	.	.	.	.	.	/
COc1ccccc1C1CCN(c2cc(O)ccc2[N+](=O)[O-])CC1	.	.	.	.	.	.	/
O=C(O)COc1ccc(-c2nc(-c3ccccc3)c(-c3ccccc3)[nH]2)cc1	.	.	.	.	.	.	/
COc1ccccc1NC(=O)CSc1nnc(Cc2cccs2)n1C	66.2	.	.	.	.	.	.
CCn1c(SCC(=O)c2ccc3c(c2)Cc2ccccc2-3)nnc1-c1ccc(N)cc1	.	.	.	.	.	.	/
CC1Cc2ccccc2N1C(=O)COC(=O)c1ccc(N(C)C)cc1 (centres undefined)	54.5	.	.	.	/	.	55.1
CC(NC(=O)COC(=O)c1c[nH]c2ccccc12)c1ccccc1 (centres undefined)	54.6	/	.	.	/	.	52.2
C/C=C/C(=O)OCC(=O)Nc1cccc(Br)c1	81.9	.	.	.	.	.	73.0
C=CC[n+]1c(-c2ccc(Cl)cc2Cl)csc1Nc1c(C)n(C)n(-c2ccccc2)c1=O	.	.	.	.	.	.	/
Cc1cccc(C(C)C)c1NC(=O)COC(=O)CN1C(=O)C2CC=CCC2C1=O (centres undefined)	53.5	.	.	.	.	.	36.6
O=C(O)/C(=C\c1ccc(Cl)c([N+](=O)[O-])c1)c1ccc(S(=O)(=O)N2CCCCC2)s1	31.8	.	.	.	.	.	.
O=C(COC(=O)c1ccc(F)cc1F)NCCC1=CCCCC1	46.5	.	.	.	/	.	30.9
COCc1cc(C)nc(SCC(=O)Nc2ccc3c(c2)n(C)c(=O)n3C)c1C#N	.	.	.	.	.	.	/
Cc1nnc(NC(=O)C2COc3ccccc3O2)s1 (centres undefined)	.	.	.	.	.	.	/
O=C(CCc1nnc2ccc(N3CCOCC3)nn12)Nc1ccc(F)cc1F	.	.	.	.	.	.	/
C/C=C/C(=O)OCC(=O)Nc1ccc(OC)c(Cl)c1	38.6	.	.	.	.	.	.
Cc1ccccc1N(CC(=O)NC1CCCCC1)C(=O)CNC(=O)c1cccs1	.	.	.	.	.	.	/

Screening results as filed in PubChem BioAssay.
